Screening results (PubChem)
Most compounds without a hit are left out; they make up all but 4% or so of the library.
TRHR enhancer: allosteric enhancers of human TRH receptor | TRHR cells, fluo-8 calcium fluorescence, EC20 TRH enhancement | AID 493056 | 360,000 compounds, 0.66% hits | P34981 | enhancement, % at 2 µM; in the data active = enhancement above about 30%; also: 0% is about no effect
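TRHR-expressing cells loaded with fluo-8 calcium dye were read kinetically (ex 480/em 530) during compound addition, then stimulated with an EC20 of TRH (10 nM final). Enhancement of the Gq-mediated intracellular calcium response was scored.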
D1 agonist: human D1 receptor agonism | HEK293 T-REx D1 cells, calcium flux, agonist mode | activation, % at 2 µM | 360,000 compounds, 1% hits | AID 504660; also: 0% is about no effect
Target sequence (P21728 whole entry, looked up): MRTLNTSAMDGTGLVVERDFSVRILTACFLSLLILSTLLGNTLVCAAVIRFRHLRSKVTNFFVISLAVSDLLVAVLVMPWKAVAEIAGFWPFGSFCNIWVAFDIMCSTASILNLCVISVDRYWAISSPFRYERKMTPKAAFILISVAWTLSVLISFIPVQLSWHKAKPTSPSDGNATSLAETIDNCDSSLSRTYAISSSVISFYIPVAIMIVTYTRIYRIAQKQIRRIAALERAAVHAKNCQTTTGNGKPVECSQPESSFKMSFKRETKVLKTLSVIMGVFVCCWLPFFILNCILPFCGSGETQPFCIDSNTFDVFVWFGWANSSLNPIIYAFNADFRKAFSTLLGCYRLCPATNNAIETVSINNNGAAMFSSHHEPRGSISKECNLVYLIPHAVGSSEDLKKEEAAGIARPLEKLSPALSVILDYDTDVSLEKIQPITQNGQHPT
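Inducible HEK293 T-REx D1 cells, force-coupled to calcium signalling, were plated at 4000 cells/well with tetracycline and held overnight at 30 C. After no-wash calcium dye loading, compound-evoked calcium rise over 180 s flagged agonists.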
D1 potentiator: potentiators of human D1 dopamine receptor | AID 504651 | HEK293 TREx D1 cells, calcium flux, dopamine EC20 potentiation | P21728 | 360,000 compounds, 0.036% hits | potentiation, % at 10 µM; in the data active = potentiation above about 30%; also: 0% is about no effect
TRHR agonist: activates the human TRH receptor | P34981 | TRHR cells, calcium flux fluo-8, FDSS agonist mode | activation, % at 2 µM | 360,000 compounds, 0.18% hits | AID 493084; also: 0% is about no effect
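Agonist-mode FDSS calcium read (Ex 480/Em 530, 1 s cycles) in 1536-well TRHR cells with fluo-8 dye, after 10-cycle baseline and 23 nL compound addition; TRH at EC20 (10 nM final) added afterwards for the enhancer phase.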
Glioma ERSR ind: inducers of ER stress response in human glioma cells. Potency, µM, without a hit: top-dose activation, hits mostly activators. 420,000 compounds, 0.02% hits. U87-MG GRP78 promoter luciferase reporter, 16 h; active = well fitted activation curve with a large enough effect; also: potency is read from the fitted curve at half-maximal effect; series mostly up to about 76 µM; % of control where 0% means no effect; nearly all actives have a fitted effect of over 35% in size
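Stably transfected U87-MG glioma cells carrying a GRP78-based luciferase sensor; 16 h compound incubation. Luminescence end-point read 10 min after Bright-Glo addition at room temperature.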
D1 antagonist: blocks dopamine activation of the human D1 receptor. P21728. HEK293 TREx D1 cells, calcium flux, dopamine EC80; hits give low values. activity change, negative = inhibition, % at 10 µM. 360,000 compounds, 3.2% hits. AID 504652; in the data active = activity change below about -30%; also: % is scaled to controls: 0 for no effect and ±100 for the full control effect
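Using tetracycline-induced force-coupled D1 Hek293 cells and a calcium dye, signals were followed for 180 s after compound, then for 180 s after EC80 dopamine, to detect inhibitors.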
* hit, by the source's call; . = no result shown. Rule as the data show it, unless noted: active = activation above about 30%; inactive = the rest.

SMILES	TRHR enhancer	D1 agonist	D1 potentiator	TRHR agonist	Glioma ERSR ind	D1 antagonist
Cc1nc(CCNC(=O)c2cccs2)cs1	10	-1	2	-1	1%	24
COc1cccc(NC(=O)C2CCC(CNC(=O)[C@@H]3Cc4ccccc4CN3)CC2)c1 (some centres not stated)	-3	4	0	-2	1%	12
CCn1cc(C(=O)NCCC(C)C)c(=O)c2cc(F)c(N3CCN(C(=O)c4ccco4)CC3)cc21	-1	0	3	0	-5%	7
Cc1ccc(NC(=O)CN2C(=O)COc3ccc(S(=O)(=O)N4CCCC4)cc32)c(C)c1	-5	2	-10	0	0%	-47*
O=C(COc1ccc(Cl)cc1)NCc1nnc(SCC(=O)NC2CCCCC2)o1	3	20	-5	-1	-6%	-33*
CCOc1ccccc1NC(=O)Cn1c(=O)n(Cc2ccco2)c(=O)c2cccnc21	44*	-1	-2	0	-2%	-4
O=C(Nc1nc(-c2cc(F)ccc2F)cs1)c1cccc(N2C(=O)CCC2=O)c1	-14	9	-5	0	-2%	-32*
CC(Sc1nc2ccccc2[nH]1)C(=O)O (configuration not stated)	5	6	1	-2	-3%	-3
c1ccc(-n2nnnc2CN2CCOCC2)cc1	1	3	4	1	-2%	3
Cc1noc(C)c1COC(=O)c1cnc(Cl)c(Cl)c1	-10	7	-4	-1	-4%	-42*
COc1cccc(OCC(=O)NNC(=O)c2ccc3ccccc3c2O)c1	-3	9	-6	0	6%	-37*
O=C(CC1c2ccccc2Oc2ccccc21)Nc1ccccc1C(F)(F)F	-2	0	0	0	-7%	11
C#CCOCCOCCOCCNc1nc(N2CCN(C(=O)Cn3cc(CCCCN)nn3)CC2)nc(N2CCN(C(=O)Cn3cc(CCCCN)nn3)CC2)n1	1	-3	-3	0	0%	1
COc1ccc(Cl)cc1NC(=S)NCCO	-4	3	-3	1	-5%	-8
C=CCN1C=CC(=CC=C(C#N)C#N)C=C1	2	96*	-10	46*	1%	-16
Cc1ccc(C)c(CN2CCC(CNC(=O)Nc3ccc(Br)cc3F)CC2)c1	-1	2	-2	0	-12%	5
CCCCNCC1CCCO1 (configuration not stated)	-23	4	-6	1	-5%	-91*
Cc1ccc(NC(=O)c2cnn(-c3ccccc3)c2C)c(C)c1	10	7	-7	-1	-1%	-58*
CC(=O)N(C(C)=O)c1ncn(C)c1S(=O)(=O)Nc1ccccc1	.	.	.	.	-4%	.
Cc1cc(C)cc(NC(=O)Cc2csc(COc3cccc(C)c3)n2)c1	38*	3	0	0	-3%	-10
Cc1cccc(/C=N/NC(=O)c2ccc(NC(=O)c3ccc(Cl)cc3)cc2)n1	5	2	-12	0	-3%	-83*
C#CCOCCOCCOCCNc1nc(N2CCOCC2)nc(N2CCN(C(=O)CCCCCCCCCCNC(=O)[C@@H](CCC(=O)O)n3cc(CCCCCN)nn3)CC2)n1	-4	6	-4	0	-3%	-8
CC(=O)N1CCC2(CC1)OC(=O)C(C)=C2C(=O)NCc1ccccc1Cl	-6	-1	-2	0	-1%	-21
CC(C)[C@H](NC(=O)N1CC(=O)Nc2ccccc21)C(=O)N[C@@H](C(=O)O)c1ccccc1	-3	4	-3	0	-3%	-10
COC(=O)c1ccc(COC(=O)CNC(=O)c2ccco2)cc1	-2	-2	1	0	-2%	22
SMILES	TRHR enhancer	D1 agonist	D1 potentiator	TRHR agonist	Glioma ERSR ind	D1 antagonist
Cc1c(C(=O)N2CCCCC2)c(S(=O)(=O)N2CCN(c3ccc(F)cc3)CC2)c(C)n1C	-12	-1	-9	0	-3%	-15
COc1cccc(CN2CC(C(=O)NCCC3=CCCCC3)CCC2=O)c1 (configuration not stated)	2	1	-6	-1	4%	-5
Cc1ccc(C2CCN(C(=O)Nc3ccc(Cl)cc3)C2)cc1 (configuration not stated)	3	5	-7	0	0%	-24
CCC1=NN(C(=O)c2ccc(Cl)cc2)C(O)(c2ccccc2)C1 (configuration not stated)	-11	8	-2	0	-2%	-4
COc1ccccc1C(=O)NCC(=O)N=Nc1c(O)n(C(C)C)c2ccccc12	-7	3	0	0	-3%	3
COc1ccccc1N1CCN(C(=O)c2c(C)oc3ncn(C)c(=O)c23)CC1	-23	1	-6	1	-2%	-35*
O=[N+]([O-])c1ccc(N=Nc2c(Cl)cc(O)cc2Cl)cc1	-5	21	-13	7	-8%	-46*
Cn1c(-c2ccc(F)cc2)cnc1NCc1ccccc1	4	0	-15	0	1%	-9
CS(=O)(=O)N(CC(=O)Nc1ccccc1C(=O)N1CCCC1)c1cccc([N+](=O)[O-])c1	10	0	11	-1	-3%	8
COc1ccc(CCNc2ncnc3c2cnn3-c2ccc(C)c(Cl)c2)cc1	0	3	-4	1	-5%	-63*
CCCCN(C(=O)c1oc2ccc(OCC)cc2c1C)c1c(N)n(CC(C)C)c(=O)[nH]c1=O	-8	0	-16	0	-3%	-32*
O=C(NCCS(=O)(=O)NCc1ccccc1Cl)c1ccc2c(c1)OCO2	-1	0	-13	0	-3%	-35*
COc1ccc(NC(=O)c2ccccc2NC(=O)C2CC=CCC2C(=O)O)cc1 (configuration not stated)	-4	3	-3	0	3%	-11
COc1ccccc1N1CCN(C(=S)NC(=O)c2ccc([N+](=O)[O-])cc2)CC1	.	.	.	.	-4%	.
Cc1[nH]c(C)c(S(=O)(=O)N2CCN(c3ccc(Cl)cc3)CC2)c1C(=O)N1CCCC1	4	0	0	0	-6%	-34*
COc1cccc(CN2CC(C(=O)NCCSc3nnnn3C)CCC2=O)c1 (configuration not stated)	2	2	-4	1	-4%	-37*
COc1cc(C2/C(=C(\O)c3ccc4c(c3)OCCO4)C(=O)C(=O)N2Cc2ccco2)ccc1O (configuration not stated)	2	5	1	0	0%	-1
CC(=O)Nc1cccc(C(=O)/C=C/c2ccc(N(C)C)cc2)c1	1	401*	15	153*	3%	6
C[C@@H](C(=O)O)c1ccc(N2Cc3ccccc3C2=O)cc1	.	.	.	.	-11%	.
O=C(C1CC(=O)N(C2CCCC2)C1)N1CCC(Cc2ccccc2)CC1 (configuration not stated)	8	7	-14	-1	-1%	-38*
CCOc1ccc(NC(=O)[C@@H]2CCCN2C(=O)c2cccs2)cc1S(=O)(=O)N1CCCCC1	0	1	1	-1	-1%	19
Cc1nc(NC(=O)CSc2nncs2)c(Cl)cc1Cl	-3	6	0	0	-5%	21
